Screens from PubChem.
ALOX12 inhib: qHTS Assay for Inhibitors of 12-hLO (12-human lipoxygenase); purified 12-hLO, xylenol orange hydroperoxide absorbance; 150,000 compounds, 0.12% hits; Potency, µM (top dose mostly 57.1 µM), without a hit: at the highest dose activity change, negative = inhibition, usual class: inhibitors; Polyunsaturated fatty acid lipoxygenase ALOX12 (Homo sapiens), P18054; note: potency is the fitted concentration of half-maximal effect; nearly all actives have a fitted effect of over 55% in size
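Lipoxygenase turnover measured by absorbance at 573 and 405 nm after Fe-XO development. Human 12hLO 150 nM, arachidonate 40 uM, pH 7.0 Hepes buffer with detergent; 15 min compound preincubation, 30 min reaction.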
IMPase Li cell: qHTS Assay for Identifying the Cell-Membrane Permeable IMPase Inhibitors: Potentiation with Lithium | Potency, µM (top dose mostly 59.4 µM), without a hit: at the highest dose activity, negative = IMPase inhibition, most hits filed as inhibitors | CHO-M1 cells, IP1 TR-FRET (IP-One), carbachol + lithium | 210,000 compounds, 0.35% hits;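 note: IP1 builds up when IMPase is blocked and the TR-FRET signal falls; potency is the fitted concentration of half-maximal effect; plate controls were basal vehicle for no effect and high inhibitor control for full effect; nearly all actives have a fitted effect of over 50% in size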
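CHO cells stably expressing M1 receptor (2000/well, cultured 16–30 h) treated 30 min at 37C with compound plus low lithium. Cytosolic IP1 by TR-FRET (665/620 ratio and 620 channel) after 10 min lysis; AC50 by Hill fit.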
PNC inhibitor: High Content Assay for Compounds that inhibit the Assembly of the Perinucleolar Compartment; PC3M PTB-GFP, PNC prevalence imaging, 16 h; active compounds read low; activity change (PNC), negative = inhibition, % at 10 µM; 140,000 compounds, 3.1% hits; AID 2417, 2010;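 active = readout at or below -70, meaning at least 70% loss of cells showing the perinucleolar compartment, a nuclear body marking cancer cells; inconclusive = readout between -30 and a set limit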;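 note: plate controls were DMSO wells for no effect and camptothecin positive control wells for full effect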
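Read-out is percentage of cells bearing a perinucleolar compartment, from automated 20x imaging of fixed, Hoechst-stained PC3M PTB-GFP cells. Cells were seeded 4 h, then exposed 16 h to compound (23 nl of library stock) in duplicate plates.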
15-hLO-2 inh: qHTS Assay for Inhibitors of 15-hLO-2 (15-human lipoxygenase 2) | purified 15hLO-2, xylenol orange hydroperoxide absorbance | Potency, µM (doses to about 57.1 µM), for the others: at the highest dose activity change, negative = inhibition, most hits filed as inhibitors | 110,000 compounds, 0.56% hits | AID 881, 2007; note: potency is the fitted concentration of half-maximal effect; nearly all actives have a fitted effect of over 60% in size
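Purified human 15hLO-2 (50 nM) preincubated 15 min with compound, then 45 uM arachidonic acid for 90 min at RT in 25 mM Hepes pH 7.5, 0.01% Triton X-100. Hydroperoxide detected by Fe-xylenol orange; 573/405 nm absorbance ratio.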
IMPase cell inh: qHTS Assay for Identifying the Cell-Membrane Permeable IMPase Inhibitors; AID 901, 2007; inhibition (IP1 accumulation), % at 46.1 µM; Inositol monophosphatase 1 (Rattus norvegicus), P97697; 120,000 tested, under 10 active; CHO-M1 cells, IP1 accumulation, HTRF TR-FRET ratio; active = well fitted curve in the direction sought with a large enough effect in the signal ratio, not every such curve was filed as active; inconclusive = small, poorly fitted or top-dose-only effect, or a change in a side signal; inactive = no such curve, though single readings can be large or run the other way; the % refers to the signal ratio;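 note: cells stimulated with carbachol in lithium chloride buffer; plate controls were DMSO basal wells for no effect and reference inhibitor wells for full effect; higher means more IMPase inhibition seen as more IP1 and lower FRET ratio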
Target sequence (P97697 whole entry, looked up): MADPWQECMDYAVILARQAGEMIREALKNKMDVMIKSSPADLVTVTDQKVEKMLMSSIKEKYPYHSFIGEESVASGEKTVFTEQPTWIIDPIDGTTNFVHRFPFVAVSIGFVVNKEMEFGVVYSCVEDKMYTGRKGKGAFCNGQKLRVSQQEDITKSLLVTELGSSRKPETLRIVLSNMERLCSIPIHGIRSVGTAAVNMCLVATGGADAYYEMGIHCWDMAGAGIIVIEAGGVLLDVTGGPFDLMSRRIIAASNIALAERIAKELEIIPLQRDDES
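Elevated IP1 in lysates lowers TR-FRET signal (665/620 ratio and 620 channel reported). Cells were CHO-M1, given carbachol (50 uM as added) plus 50mM LiCl, pH 7.4, 30 min, 37C; compounds titrated up to 46 uM; AC50 by Hill equation.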
HPGD block: qHTS Assay for Inhibitors of HPGD (15-Hydroxyprostaglandin Dehydrogenase). 15-hydroxyprostaglandin dehydrogenase [NAD(+)] (Homo sapiens), P15428. Potency, µM, for inactives: at the top dose activity change, negative = inhibition, hits mostly inhibitors. purified HPGD, NADH fluorescence kinetic, PGE2 substrate. 150,000 compounds, 4.3% hits; active = well fitted inhibition curve with a large enough effect, not every such curve was filed as active; inconclusive = small, poorly fitted or top-dose-only effect, or another doubt; inactive = no such curve, though single readings can be large or run the other way; note: potency is the fitted concentration of half-maximal effect
Target sequence (P15428 whole entry, looked up): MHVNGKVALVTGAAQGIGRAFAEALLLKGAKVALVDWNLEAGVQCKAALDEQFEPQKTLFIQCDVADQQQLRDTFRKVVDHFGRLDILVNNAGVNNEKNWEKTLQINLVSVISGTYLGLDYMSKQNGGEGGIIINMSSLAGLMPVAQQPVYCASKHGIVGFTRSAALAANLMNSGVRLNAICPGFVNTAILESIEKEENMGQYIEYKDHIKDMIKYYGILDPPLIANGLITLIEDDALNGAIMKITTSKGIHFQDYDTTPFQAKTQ
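20 nM HPGD preincubated 15 min at room temperature with compound in 50 mM Tris-HCl pH 8, 0.01% Tween 20. Started with 1 mM NAD+ and 30 uM prostaglandin E2; NADH fluorescence (360/450 nm) read 5 times over 30-s intervals, last minus first.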
Numbers without * were called inactive; ? = inconclusive; · = no result shown; ! = repeats disagree; [ ] = dose if it differs, or a comment. In the library only some 5.4% were active in any assay of this set; here they are far more common. Unless noted, calls come from the whole dose curve; as a rule, active = well fitted curve in the direction sought with a large enough effect; inconclusive = small, poorly fitted or top-dose-only effect, or another doubt; inactive = no such curve, though single readings can be large; an effect the other way counts as inactive or inconclusive. Unless noted, % is set by controls: 0 for no effect and ±100 for the full control effect.

SMILES	ALOX12 inhib	IMPase Li cell	PNC inhibitor	15-hLO-2 inh	IMPase cell inh	HPGD block
O=C(c1cc(-c2ccc(Cl)c(Cl)c2)on1)N1CCCC1	-6%	63%[38.3 µM]	10	-2%	-3	-10%
COc1ccc(-c2cc(C(F)(F)F)n3ncc(-c4ccccc4)c3n2)cc1	·	·	·	·	-4	·
COCCNc1nc(CSc2ccccc2)nc2sc(C)c(C)c12	-3%	·	-86*	·	9	·
COc1ccccc1C(=O)N1CCN(S(=O)(=O)c2ccccc2)CC1	0%	-23%[38.3 µM]	46	2%	-9	0%
CC[C@](N)(C(=O)O)C(C)C	-1%[11.4 µM]	3%	·	-3%[11.4 µM]	·	-2%
Cc1ccc(CSc2nnc(-c3ccc4c(c3)OCO4)o2)cc1	-4%	-27%[38.3 µM]	6	12%	2	-27%
Cc1[nH]n(-c2ncc(-c3ccccc3)s2)c(=O)c1C(c1ccc(Cl)cc1)C(C#N)C#N (centres undefined)	-3%	-1%	12	·	·	25µM*
COc1ccc(NS(=O)(=O)c2cccc(NC(=O)c3ccc(S(=O)(=O)N4CCCCCC4)cc3)c2)cc1	-1%	11%	-112*	·	·	-13%
O=C(O)c1ccc(CSc2nnc(SCc3ccccc3)s2)cc1	-1%	-1%[38.3 µM]	7	-13%	-10	20µM*
CCN(CC(=O)NCc1ccccn1)S(=O)(=O)c1ccc(Cl)cc1	0%	16%[38.3 µM]	?	-9%	-10	22µM*
O=C(Nc1ccccn1)c1cc(-c2cccnc2)nc2ccc(Br)cc12	0%	11µM*	21	·	?	-18%
COc1cc(C(=O)Nc2ccc3oc(-c4ccccc4)nc3c2)cc(OC)c1OC	·	·	·	·	-12	·
Cn1c(=O)c2c(nc(CN3CCN(Cc4ccccc4)CC3)n2CCN2CCOCC2)n(C)c1=O	-2%	36%[38.3 µM]	?	3%	-1	-9%
COC(=O)Sc1nnc(-c2ccc(Br)cc2)o1	-3%	10µM*	12	10%	?	22µM*
CC(C)[C@H]1COC(c2cc(Cl)cc(Cl)c2)=N1	-2%[0.00818 µM]	2%	·	18%[0.0915 µM]	·	-6%
CCCCCCCCCCCCC1CO1 (centres undefined)	-5%	7%	·	-1%	·	-2%
O=C(CSc1cn(CCNC(=O)c2ccccc2)c2ccccc12)NCc1ccco1	-4%	8%[38.3 µM]	-2	-15%	11	-10%
CN1CCN(C(=O)c2ccc(-n3cccc3)cc2)CC1	9%	-7%[38.3 µM]	?	·	1	14µM*
CCC(C)NC(=O)COC(=O)c1csc2c1CCCC2 (centres undefined)	1%	-5%	7	·	6	25µM*
COc1cccc(-c2ccc3ncnc(Nc4ccccc4)c3c2)c1	·	11%	·	55%	·	·
COc1ccccc1-c1nn2c(C3COc4ccccc4O3)nnc2s1 (centres undefined)	-9%	32µM*	?	-22%	5	?
COCCn1c(=O)c(CCc2ccccc2)nc2cnc(Oc3cccc(Cl)c3)nc21	-5%	9%	·	0%	·	-9%
Cc1ccc(Cn2c(SCC(C)C)nc3c2c(=O)[nH]c(=O)n3C)cc1	-1%	-3%[38.3 µM]	?	-16%	3	20µM*
COCCNC(=O)C(c1ccc(F)cc1)N(CCOC)C(=O)CCC(=O)Nc1nccs1 (centres undefined)	4%	18%[38.3 µM]	-108*	1%	2	-1%
N#Cc1c(C(F)(F)F)cc(-c2ccc(Cl)c(Cl)c2)nc1SCCN1CCOCC1	-12%	13%[38.3 µM]	14	18%	?	25µM*
SMILES	ALOX12 inhib	IMPase Li cell	PNC inhibitor	15-hLO-2 inh	IMPase cell inh	HPGD block
Cc1ccc(/C=C/C(=O)N2CCN(Cc3ccccc3)CC2)o1	2%	2%	21	·	·	-26%
N#C/C(=C\Nc1ccccn1)C(=O)c1ccco1	0%[11.4 µM]	-2%	·	-4%[11.4 µM]	·	-21%
COc1ccc(C2C3=C(CCCC3=O)Nc3nc(SCc4ccccc4)nn32)cc1OC (centres undefined)	28%	-10%[38.3 µM]	-86*	6%[2.29 µM]	2	-16%
O=C(CSc1nc(-c2ccccc2)[nH]c1-c1ccccc1)Nc1ccc2c(c1)OCO2	·	·	·	·	-5	·
CCN(CC)CCN(Cc1cc2cc3c(cc2[nH]c1=O)OCCO3)C(=O)NC1CCCCC1	1%	27%[38.3 µM]	?	26%	3	?
O=C(NCc1ccco1)c1cccnc1-c1nc2ccccc2s1	-16%	29%[38.3 µM]	-11	?	-2	16µM*
COc1ccccc1C(c1nnnn1CC1CCCO1)N1CCC(C(N)=O)CC1 (centres undefined)	3%	-4%	-100*	·	-3	-18%
O=C(O)CCc1ccc(-c2ccc(Cl)cc2)n1-c1cccc(C(F)(F)F)c1	·	·	·	·	-3	·
CCOC(=O)c1[nH]c(C)c(C(=O)NC2CCCCCC2)c1C	-1%	6%	9	·	-13	-2%
Cc1cc(C)n2nc(SCCC(=O)NCCc3ccccc3)nc2n1	-1%	30%[38.3 µM]	36	4%	-4	-14%
CCOC(=O)C(CC)Sc1ncnc2nc[nH]c12 (centres undefined)	8%	2%	-100*	·	-7	-8%
CCCCCCC(=O)Nc1cc2c(C)cc(=O)oc2cc1C	5%	-11%	-119*	-11%	10	-17%
Cn1c(/C(C#N)=C(\O)COc2ccc3ccccc3c2)nc2ccccc21	-3%	7.1µM*	?	-13%	6	?
S=C(Nc1cccc(Cl)c1)N1CCN(Cc2ccccc2)CC1	-2%	4%	-80*	·	·	-12%
CC(C)(C)c1ccc(C(=O)c2c[nH]c(C(=O)NCC3CCCO3)c2)cc1 (centres undefined)	1%	1%	26	7%	2	13µM*
CCN(CC)CC[n+]1ccc2c(C)c3[nH]c4ccccc4c3c(C)c2c1	9%[11.4 µM]	4%	·	32%[11.4 µM]	·	-6%
O=C(N/N=C/c1ccc(Br)o1)/C(=C/c1ccc([N+](=O)[O-])cc1)NC(=O)c1ccccc1	-11%	-5%[38.3 µM]	14	-21%	4	-2%
COc1ccc(Oc2c(C=O)c3ccccc3n2C)cc1	-3%	-1%[38.3 µM]	100	-8%	?	32µM*
C[C@H](Oc1ccc(Oc2cnc3ccc(Cl)cc3n2)cc1)C(=O)O	-14%[11.4 µM]	-5%	·	5%[11.4 µM]	-4	-10%
COc1ccc(NC(=S)NNC(=O)c2cccs2)cc1	-3%	-4%	-84*	·	·	-9%
CCCCOC(=O)c1ccc(NC(=O)/C(C#N)=C/c2ccc(-c3ccccc3)o2)cc1	·	·	·	·	-15	·
Cc1[nH]c2ccccc2c1-c1cc(-c2cc(-c3c(C)[nH]c4ccccc34)on2)no1	5%[11.4 µM]	-2%	·	-7%[11.4 µM]	·	0%
Oc1ccc(CN2CCCCC2)c2cccnc12	?	10%	-24	·	10	1%
